Assay [1] in a line: Human pregnane X receptor (PXR) small molecule agonists, qHTS cell viability counter screen (AID 1346977). Note: nearly all actives have a fitted effect of over 50% in size. Note: potency is the fitted concentration of half-maximal effect. Summed up: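 Cytotoxicity counter screen run in the same wells as the PXR luciferase assay, using PXR-Luc HepG2 cells in charcoal-stripped serum medium. Viability: CellTiter-Fluor fluorescence after 24hr compound treatment.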
A general note: Quantitative high-throughput screening tests each substance at several concentrations.

Assay [2] in a line: Caspase-3/7 induction in HepG2 cells by small molecules, qHTS assay (AID 1346978). Note: nearly all actives have a fitted effect of over 15% in size. Note: potency is the fitted concentration of half-maximal effect. Summed up:
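Caspase-3/7 induction was measured by Caspase-Glo 3/7 luminescence (30 min, room temperature) after a 17 hr compound exposure of wild-type HepG2 cells seeded at 2,000 per well and pre-incubated 5 hr.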

Assay [3] is described as follows: Caspase-3/7 induction in CHO-K1 cells by small molecules, qHTS cell viability counter screen (AID 1346979). Note: nearly all actives have a fitted effect of over 35% in size. Note: potency is the fitted concentration of half-maximal effect. Summed up: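 Cytotoxicity counter screen run in parallel with the caspase-3/7 assay: CHO-K1 cells, 16hr compound treatment at 37C, then CellTiter-Fluor for 1hr before fluorescence reading.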
Assay [4] is described as follows: Caspase-3/7 induction in CHO-K1 cells by small molecules, qHTS assay (AID 1346980). Note: nearly all actives have a fitted effect of over 15% in size. Note: potency is the fitted concentration of half-maximal effect. The essentials: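 Luminescent Caspase-Glo 3/7 read (30min, room temperature) quantified apoptosis induction. Cells were wild-type CHO-K1, treated with compound for 17hr at 37 C and 5% CO2.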
A short description of assay [5]: Caspase-3/7 induction in HepG2 cells by small molecules, qHTS cell viability counter screen (AID 1346981). Note: nearly all actives have a fitted effect of over 30% in size. Note: potency is the fitted concentration of half-maximal effect. Summed up:
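In this quantitative HTS counter screen, compounds delivered in DMSO were left on unmodified HepG2 cells for 16 hr at 37 C. Viability was then determined fluorometrically with CellTiter-Fluor, in parallel with caspase-3/7 induction in the same wells.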

The target of assay [6] is Acetylcholinesterase (Homo sapiens) (UniProt P22303). In words: Acetylcholinesterase (AChE) small molecule antagonists: colormetric cell-based qHTS assay (AID 1347395; calls by dose curve; note: nearly all actives have a fitted effect of over 30% in size; note: potency is the fitted concentration of half-maximal effect). Summed up: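 Cells (SH-SY5Y, 2,000 per well) are seeded and left overnight at 37 C. Compound is added for 30 min, then DTNB and acetylthiocholine for a further 90 min at 37 C before absorbance-based thiocholine detection.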

For assay [7] the target is unchanged. In words: Acetylcholinesterase (AChE) small molecule antagonists: enzyme-based qHTS assay (AID 1347397; calls by dose curve; note: nearly all actives have a fitted effect of over 55% in size). The note with it: Potency: AChE enzyme activity inhibition. The essentials:
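First, recombinant human AChE (50 mU/mL as dispensed) received test compound or DMSO. Second, plates stood 30 min at room temperature. Third, DTNB and acetylthiocholine were added, followed by 10 min at room temperature and colorimetric detection.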

For assay [8] the target is unchanged. In words: Acetylcholinesterase (AChE) small molecule antagonists: fluorescence cell-based qHTS assay (AID 1347398; calls by dose curve; note: nearly all actives have a fitted effect of over 50% in size; note: potency is the fitted concentration of half-maximal effect). As to conditions: Potency: AChE activity. Summed up:
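Homogeneous quantitative HTS format. SH-SY5Y cells seeded at 2,000 per well settle overnight at 37 C. Compound pretreatment runs 30 min (37 C, 5% CO2); substrate/probe mix then reacts 40 min at RT before reading 490/520 nm.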

Assay [9] has the same target. In words: Acetylcholinesterase (AChE) small molecule antagonists: enzyme-based qHTS assay with human liver microsomes (AID 1347399; calls by dose curve; note: nearly all actives have a fitted effect of over 60% in size). As to conditions: Potency: qHTS inhibition. Summed up:
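Recombinant human AChE (50 mU/mL in the enzyme mix) and human liver microsomes (0.25 mg/mL final) were preincubated with compound and NADPH (0.25 mg/mL final) for 30 min at 37 C. Acetylthiocholine/DTNB was then added; thiocholine was read colorimetrically after 10 min at room temperature.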

Assay [10] deals with Cytochrome P450 2D6 (Homo sapiens) (UniProt P10635). In words: Cytochrome P450 Family 2 Subfamily D Member 6 (CYP2D6) small molecule antagonists: luciferase reporter qHTS assay (AID 1671196). Note: nearly all actives have a fitted effect of over 50% in size. Note: potency is the fitted concentration of half-maximal effect. The essentials: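 Test chemicals meet CYP2D6 plus proluciferin substrate (10 min, RT); NADPH regenerating solution then drives turnover for 1 h. Detection reagent halts the reaction; luminescence measured after 20 min.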

Assay [11] concerns the target Cytochrome P450 2C19 (Homo sapiens) (UniProt P33261). In words: Cytochrome P450 Family 2 Subfamily C Member 19 (CYP2C19) small molecule antagonists: luciferase reporter qHTS assay (AID 1671197). Note: nearly all actives have a fitted effect of over 65% in size. Note: potency is the fitted concentration of half-maximal effect. Summed up:
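Relative luminescence units recorded 20 min after the detection reagent stopped a 1 h, 37C CYP2C19 reaction on proluciferin substrate, which was started by NADPH regeneration following 10 min room-temperature compound preincubation; ketoconazole positive control.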
A general note: Reporter assays use an easily measured gene product as a stand-in for the process of interest.

Assay [12] addresses Cytochrome P450 2C9 (Homo sapiens) (UniProt P11712). In words: Cytochrome P450 Family 2 Subfamily C Member 9 (CYP2C9) small molecule antagonists: luciferase reporter qHTS assay (AID 1671198). Note: nearly all actives have a fitted effect of over 50% in size. Note: potency is the fitted concentration of half-maximal effect. Summed up:
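Enzyme-substrate mix preincubated with compound 10 min at room temperature; reaction started with NADPH regeneration solution, 1 h 37C. Luminescent luciferin product read after 20 min detection reagent.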

Assay [13] addresses Cytochrome P450 1A2 (Homo sapiens) (UniProt P05177). In words: Cytochrome P450 Family 1 Subfamily A Member 2 (CYP1A2) small molecule antagonists: luciferase reporter qHTS assay (AID 1671199). Note: nearly all actives have a fitted effect of over 50% in size. Note: potency is the fitted concentration of half-maximal effect. Summed up: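 Steps: enzyme-substrate mix dispensed; test compounds and furafylline control pinned in; 10 min room temperature; NADPH regeneration solution added, 1 h; reaction stopped with luciferin detection reagent; luminescence read after 20 min.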

In assay [14] the target is Cytochrome P450 3A4 (Homo sapiens) (UniProt P08684). In words: Cytochrome P450 Family 3 Subfamily A Member 4 (CYP3A4) small molecule antagonists: luciferase reporter qHTS assay (AID 1671201). Note: nearly all actives have a fitted effect of over 50% in size. Note: potency is the fitted concentration of half-maximal effect. The essentials: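 qHTS, 1536-well. CYP3A4 + proluciferin substrate, cpd 10 min RT → NADPH regen 1 h RT → detection reagent 20 min → luminescence (RLU). Ketoconazole positive control.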

Assay [15] deals with Nuclear receptor subfamily 1 group I member 2 (Homo sapiens) (UniProt O75469). In words: Human pregnane X receptor (PXR) small molecule agonists, qHTS assay (AID 1346982). Note: nearly all actives have a fitted effect of over 35% in size. Summed up: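 Reporter HepG2 cells expressing PXR-Luc are cultured in charcoal-stripped FBS (5%), treated with compounds for 24 hr at 37 C, and assayed by ONE-Glo luminescence after 30 min at room temperature.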

Assay [16] has as its target Voltage-gated inwardly rectifying potassium channel KCNH2 (Homo sapiens) (UniProt Q12809). In words: Human Ether-a-go-go-Related Gene (hERG) channel small molecule antagonists: fluorescence cell-based qHTS assay (AID 1671200). The essentials: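 Fluorescence at 540 nm emission (480 nm excitation) was recorded kinetically for 2 min at 1-second intervals once the thallium-containing stimulus reached cells previously loaded with FluxOR II dye.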
In general terms: hERG is a cardiac potassium channel; its block is linked to QT prolongation.

Unmarked numbers belong to inactive results. Results filed as inconclusive are left out. Active and inactive are the calls of the source. Unless noted, calls come from the whole dose curve; as a rule, active = well fitted curve in the direction sought with a large enough effect in the repeat runs; inconclusive = weak or mixed curves; inactive = no such curve, though single readings can be large; an effect the other way counts as inactive or inconclusive.

Cytochrome P450 2D6 (Homo sapiens), sequence (P10635 whole entry, looked up): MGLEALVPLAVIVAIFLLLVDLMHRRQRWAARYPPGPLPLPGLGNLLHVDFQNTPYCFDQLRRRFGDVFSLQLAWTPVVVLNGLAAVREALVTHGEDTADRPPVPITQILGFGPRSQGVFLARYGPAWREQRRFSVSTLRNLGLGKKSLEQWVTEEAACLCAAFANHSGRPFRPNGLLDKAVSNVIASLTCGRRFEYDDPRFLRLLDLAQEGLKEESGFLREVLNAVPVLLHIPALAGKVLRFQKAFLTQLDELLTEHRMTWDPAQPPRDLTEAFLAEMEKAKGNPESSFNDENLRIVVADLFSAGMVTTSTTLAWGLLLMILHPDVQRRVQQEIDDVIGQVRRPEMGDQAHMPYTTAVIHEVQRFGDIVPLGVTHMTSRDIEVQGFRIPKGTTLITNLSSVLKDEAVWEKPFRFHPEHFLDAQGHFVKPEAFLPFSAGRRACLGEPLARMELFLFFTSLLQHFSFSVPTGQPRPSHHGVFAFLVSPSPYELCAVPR
Voltage-gated inwardly rectifying potassium channel KCNH2 (Homo sapiens), sequence (Q12809 whole entry, looked up): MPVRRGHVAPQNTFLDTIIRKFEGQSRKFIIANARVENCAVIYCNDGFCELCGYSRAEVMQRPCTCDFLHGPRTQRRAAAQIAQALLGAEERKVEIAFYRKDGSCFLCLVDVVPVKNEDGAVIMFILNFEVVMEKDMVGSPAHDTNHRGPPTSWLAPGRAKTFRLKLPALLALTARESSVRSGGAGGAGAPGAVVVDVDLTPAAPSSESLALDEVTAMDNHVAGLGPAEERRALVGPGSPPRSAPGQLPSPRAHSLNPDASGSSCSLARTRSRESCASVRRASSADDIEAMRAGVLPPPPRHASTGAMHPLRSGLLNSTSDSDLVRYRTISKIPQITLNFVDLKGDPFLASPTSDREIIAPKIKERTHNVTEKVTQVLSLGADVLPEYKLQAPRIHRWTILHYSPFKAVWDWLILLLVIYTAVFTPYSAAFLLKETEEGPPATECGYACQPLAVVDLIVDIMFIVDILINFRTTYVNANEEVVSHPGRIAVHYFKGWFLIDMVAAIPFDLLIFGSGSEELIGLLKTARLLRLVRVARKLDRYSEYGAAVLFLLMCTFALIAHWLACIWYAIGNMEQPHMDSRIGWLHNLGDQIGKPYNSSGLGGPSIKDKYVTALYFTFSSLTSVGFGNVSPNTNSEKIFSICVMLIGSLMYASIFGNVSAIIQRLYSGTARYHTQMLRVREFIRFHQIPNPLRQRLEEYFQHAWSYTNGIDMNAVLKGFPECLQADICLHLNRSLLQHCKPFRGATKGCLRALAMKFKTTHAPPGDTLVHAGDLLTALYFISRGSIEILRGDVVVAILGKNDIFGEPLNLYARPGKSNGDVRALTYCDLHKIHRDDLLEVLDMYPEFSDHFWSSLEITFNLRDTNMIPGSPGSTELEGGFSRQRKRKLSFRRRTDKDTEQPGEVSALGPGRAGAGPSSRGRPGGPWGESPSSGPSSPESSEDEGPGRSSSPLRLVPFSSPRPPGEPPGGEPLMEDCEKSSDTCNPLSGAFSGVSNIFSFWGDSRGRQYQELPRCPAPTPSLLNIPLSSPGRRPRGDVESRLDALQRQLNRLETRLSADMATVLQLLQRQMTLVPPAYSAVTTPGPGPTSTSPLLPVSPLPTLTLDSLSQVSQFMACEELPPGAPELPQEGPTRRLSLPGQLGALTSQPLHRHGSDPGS
Cytochrome P450 2C19 (Homo sapiens), sequence (P33261 whole entry, looked up): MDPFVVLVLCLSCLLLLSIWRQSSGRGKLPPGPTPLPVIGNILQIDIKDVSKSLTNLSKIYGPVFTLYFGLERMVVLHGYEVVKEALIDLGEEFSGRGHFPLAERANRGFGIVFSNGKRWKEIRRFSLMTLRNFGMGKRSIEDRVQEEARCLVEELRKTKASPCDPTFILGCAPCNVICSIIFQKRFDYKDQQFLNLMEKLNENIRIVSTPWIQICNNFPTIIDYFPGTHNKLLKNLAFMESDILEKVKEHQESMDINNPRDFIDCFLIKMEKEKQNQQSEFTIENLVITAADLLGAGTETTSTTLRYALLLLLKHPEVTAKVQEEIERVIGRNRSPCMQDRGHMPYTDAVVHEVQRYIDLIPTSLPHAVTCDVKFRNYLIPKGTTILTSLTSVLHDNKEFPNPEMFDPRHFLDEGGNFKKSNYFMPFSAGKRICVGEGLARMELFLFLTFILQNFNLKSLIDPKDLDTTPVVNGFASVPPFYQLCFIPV
Cytochrome P450 2C9 (Homo sapiens), sequence (P11712 whole entry, looked up): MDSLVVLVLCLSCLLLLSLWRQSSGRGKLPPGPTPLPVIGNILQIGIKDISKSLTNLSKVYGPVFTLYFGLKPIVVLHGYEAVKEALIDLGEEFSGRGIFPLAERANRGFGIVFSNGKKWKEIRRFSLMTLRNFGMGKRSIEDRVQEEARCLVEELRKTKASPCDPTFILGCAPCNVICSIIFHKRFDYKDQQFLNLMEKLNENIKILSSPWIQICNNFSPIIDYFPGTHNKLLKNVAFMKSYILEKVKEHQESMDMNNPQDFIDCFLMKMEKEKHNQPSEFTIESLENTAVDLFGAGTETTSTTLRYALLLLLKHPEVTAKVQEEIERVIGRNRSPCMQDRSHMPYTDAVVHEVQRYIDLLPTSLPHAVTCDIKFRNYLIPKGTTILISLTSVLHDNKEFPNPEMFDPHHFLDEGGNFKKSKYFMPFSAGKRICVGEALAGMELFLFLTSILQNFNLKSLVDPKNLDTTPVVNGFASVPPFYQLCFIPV
Cytochrome P450 1A2 (Homo sapiens), sequence (P05177 whole entry, looked up): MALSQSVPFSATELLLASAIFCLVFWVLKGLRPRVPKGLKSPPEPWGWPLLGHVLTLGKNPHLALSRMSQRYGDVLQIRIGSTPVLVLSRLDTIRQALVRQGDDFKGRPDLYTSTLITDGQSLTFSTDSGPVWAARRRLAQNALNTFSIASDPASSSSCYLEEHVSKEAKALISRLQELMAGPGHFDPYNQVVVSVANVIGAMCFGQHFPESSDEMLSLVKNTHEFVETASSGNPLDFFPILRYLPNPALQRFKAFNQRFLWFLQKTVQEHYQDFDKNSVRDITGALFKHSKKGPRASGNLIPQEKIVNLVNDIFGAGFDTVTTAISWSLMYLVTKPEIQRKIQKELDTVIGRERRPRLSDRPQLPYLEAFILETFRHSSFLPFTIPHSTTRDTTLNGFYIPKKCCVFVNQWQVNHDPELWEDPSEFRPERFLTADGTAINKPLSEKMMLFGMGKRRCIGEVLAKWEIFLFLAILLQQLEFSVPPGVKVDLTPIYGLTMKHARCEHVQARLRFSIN
Acetylcholinesterase (Homo sapiens), sequence (P22303 whole entry, looked up): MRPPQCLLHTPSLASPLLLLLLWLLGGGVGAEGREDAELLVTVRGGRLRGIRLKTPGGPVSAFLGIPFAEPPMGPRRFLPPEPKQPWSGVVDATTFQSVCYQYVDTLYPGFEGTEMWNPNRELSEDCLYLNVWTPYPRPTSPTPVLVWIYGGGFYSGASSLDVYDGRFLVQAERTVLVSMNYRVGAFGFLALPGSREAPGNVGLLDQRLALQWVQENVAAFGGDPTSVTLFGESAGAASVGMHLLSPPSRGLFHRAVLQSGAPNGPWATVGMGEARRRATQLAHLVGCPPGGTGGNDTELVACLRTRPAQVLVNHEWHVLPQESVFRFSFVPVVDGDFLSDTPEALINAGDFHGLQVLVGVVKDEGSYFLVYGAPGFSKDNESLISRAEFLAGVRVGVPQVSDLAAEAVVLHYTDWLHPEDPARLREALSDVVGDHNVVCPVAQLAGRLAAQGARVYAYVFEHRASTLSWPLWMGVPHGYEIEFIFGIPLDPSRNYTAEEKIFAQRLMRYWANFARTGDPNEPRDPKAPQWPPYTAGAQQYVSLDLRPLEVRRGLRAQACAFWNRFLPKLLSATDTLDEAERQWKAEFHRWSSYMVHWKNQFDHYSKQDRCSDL
Cytochrome P450 3A4 (Homo sapiens), sequence (P08684 whole entry, looked up): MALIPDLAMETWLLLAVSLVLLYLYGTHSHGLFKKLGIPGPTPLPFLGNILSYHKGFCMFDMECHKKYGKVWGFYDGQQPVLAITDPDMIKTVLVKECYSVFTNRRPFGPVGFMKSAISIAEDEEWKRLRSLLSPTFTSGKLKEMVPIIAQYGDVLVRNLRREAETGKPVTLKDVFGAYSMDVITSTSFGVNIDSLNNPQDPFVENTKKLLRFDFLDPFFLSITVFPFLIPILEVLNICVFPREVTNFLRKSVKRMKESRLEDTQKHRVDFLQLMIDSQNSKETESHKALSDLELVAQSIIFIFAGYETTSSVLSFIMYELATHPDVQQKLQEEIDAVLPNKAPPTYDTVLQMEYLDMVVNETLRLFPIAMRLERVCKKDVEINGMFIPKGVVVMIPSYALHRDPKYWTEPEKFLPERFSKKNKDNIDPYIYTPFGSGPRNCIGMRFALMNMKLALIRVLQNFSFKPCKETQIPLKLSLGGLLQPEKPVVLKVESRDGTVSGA
Nuclear receptor subfamily 1 group I member 2 (Homo sapiens), sequence (O75469 whole entry, looked up): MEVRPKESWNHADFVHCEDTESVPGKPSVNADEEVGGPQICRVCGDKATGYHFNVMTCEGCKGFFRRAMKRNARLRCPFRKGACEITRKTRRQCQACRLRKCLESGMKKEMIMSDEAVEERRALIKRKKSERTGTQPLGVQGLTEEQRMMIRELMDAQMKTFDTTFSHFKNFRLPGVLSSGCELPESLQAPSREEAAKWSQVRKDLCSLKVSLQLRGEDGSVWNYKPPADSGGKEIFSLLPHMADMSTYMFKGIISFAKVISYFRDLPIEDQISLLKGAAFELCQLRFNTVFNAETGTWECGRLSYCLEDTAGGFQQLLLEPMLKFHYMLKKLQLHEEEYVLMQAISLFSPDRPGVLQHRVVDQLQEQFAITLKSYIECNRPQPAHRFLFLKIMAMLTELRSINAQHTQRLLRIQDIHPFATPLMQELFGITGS

Regarding `CC[C@H](C)[C@H]1O[C@]2(C=C[C@@H]1C)C[C@@H]1C[C@@H](C/C=C(\C)[C@@H](O[C@H]3C[C@H](OC)[C@@H](O[C@H]4C[C@H](OC)[C@@H](NC)[C@H](C)O4)[C@H](C)O3)[C@@H](C)/C=C/C=C3\CO[C@@H]4[C@H](O)C(C)=C[C@@H](C(=O)O1)[C@]34O)O2`, the Potency in assay [1] is 6.86 µM (active); in assay [2], 17.2 µM (active); in assay [3], 6.11 µM (active); in assay [4], 6.11 µM (active); in [5] it was 15.4 µM (active); in assay [10], 63.3 µM (active). Moreover, the Potency in assay [11] was 35.6 µM (active); in assay [12], 35.6 µM (active); in [13] it was 35.6 µM (active); in assay [14] it was 1.59 µM (active). The Potency entry in assay [6], in assay [7], in assay [8] and in assay [9] was “inactive” throughout.
Take `CCCCC(CC)COC(=O)OOC(C)(C)C` (centres undefined): the Potency result in assay [1], in [2], in assay [3], in assay [4], in assay [15] and in assay [6] was “inactive” each time. Also, the Potency entry in assay [7], in [8], in [9], in assay [10], in [11] and in assay [12] was “inactive” throughout. The Potency entry in assay [16] and in [14] was “inactive” in each case.
As for `Cc1ccn2nc(S(=O)(=O)Nc3c(F)cccc3F)nc2n1`, the Potency entry in assay [1], in assay [2], in assay [3], in assay [4], in assay [15] and in [6] was “inactive” throughout. Moreover, the Potency entry in assay [7], in assay [8], in [9], in assay [10], in assay [11] and in [13] was “inactive” in each case. Besides, the Potency result in [14] was “inactive”. Further, the Potency in assay [12] is 39.9 µM (active).
On to `CCCCn1cc[n+](C)c1.[Cl][Fe-]([Cl])([Cl])[Cl]`, for which the Potency entry in assay [1], in [2], in [3], in assay [4], in assay [5] and in assay [16] was “inactive” throughout.
Regarding `CC(=O)O.CC(=O)O.CC(=O)O.CC(=O)O.CC(=O)O.CC(=O)O.CC(=O)O.O.O.[Cr].[Cr].[Cr]`, the Potency entry in assay [1], in [2], in assay [3], in assay [4], in assay [5] and in assay [16] was “inactive” in each case.
With `O=C(O)[C@H](O)[C@@H](O)C(=O)O`, the Potency entry in [1], in [2], in [3], in assay [4], in assay [5] and in assay [6] was “inactive” throughout. Moreover, the Potency entry in assay [7], in [8] and in [16] was “inactive” throughout.
Regarding `CNC(=O)O/N=C(\C)C(C)S(C)(=O)=O` (centres undefined), the Potency result in assay [1], in assay [2], in assay [3], in [4], in [5] and in assay [9] was “inactive” in each case. Further, the Potency result in assay [11], in assay [12], in assay [13], in assay [16] and in [14] was “inactive” throughout. Moreover, the values for the Potency in [6] and in [8] were 355 µM (active) and 447 µM (active), respectively.
For `CNC(=O)/C=C(\C)OP(=O)(OC)OC`, the Potency entry in [1], in [2], in assay [3], in assay [4], in assay [5] and in [15] was “inactive” throughout. The Potency entry in [9], in assay [10], in assay [11], in [12] and in assay [16] was “inactive” each time. Moreover, the Potency in assay [8] was 31.7 µM (active); in [13], 28.3 µM (active).

(Values after PubChem BioAssay (Tox21).)
